{"source": "the supplement of paper PMC11634586", "note": "Structures can show the parent of a compound that is named as a salt.", "data": [{"system": "NCI-H1688", "experiment": "inhibition of cell viability relative to untreated control (fraction); higher = stronger growth inhibition, active = 0.5 or more", "conditions": "30 µM; 24 h", "how_it_was_run": "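Inhibition of cell viability appears as a fraction, based on viability relative to untreated cells. The assay used NCI-H1688 small cell lung cancer cells seeded in 96-well plates at 3 × 10^3 cells/well, treated one day later with a natural compound library (TargetMol) at 30 µM for 24 h at 37°C and 5% CO2. Absorbance at 450 nm with Cell Counting Kit-8 was recorded in triplicate.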", "values": [{"smiles": "Cn1c(=O)c2nc[nH]c2n(C)c1=O", "note": "[Theophylline]", "inhibition of cell viability": "-0.0544 (inactive)"}, {"smiles": "Cc1cccc(C)c1NC(=O)c1ccccc1C(=O)O", "note": "[Ftaxilide]", "inhibition of cell viability": "-0.0604 (inactive)"}, {"smiles": "O=C1c2cccc(O)c2C(=O)c2c(O)cc(CO)cc21", "note": "[Aloe-emodin]", "inhibition of cell viability": "0.373 (inactive)"}, {"smiles": "CC[C@H]1OC(=O)[C@H](C)[C@@H](O[C@H]2C[C@@](C)(OC)[C@@H](O)[C@H](C)O2)[C@H](C)[C@@H](O[C@@H]2O[C@H](C)C[C@H](N(C)C)[C@H]2O)[C@](C)(O)C[C@@H](C)C(=O)[C@H](C)[C@@H](O)[C@]1(C)O", "note": "[Erythromycin]", "inhibition of cell viability": "0.0155 (inactive)"}, {"smiles": "CC1=C(C/C=C(\\C)CCC[C@H](C)CCC[C@H](C)CCCC(C)C)C(=O)c2ccccc2C1=O", "note": "[Vitamin K1]", "inhibition of cell viability": "-0.199 (inactive)"}, {"smiles": "COc1ccc(CCC(=O)c2c(O)cc(O[C@@H]3O[C@H](CO)[C@@H](O)[C@H](O)[C@H]3O[C@@H]3O[C@@H](C)[C@H](O)[C@@H](O)[C@H]3O)cc2O)cc1O", "note": "[Neohesperidin Dihydrochalcone (Nhdc)]", "inhibition of cell viability": "-0.0245 (inactive)"}, {"smiles": "COc1ccc(-c2oc3c(CC=C(C)C)c(O[C@@H]4O[C@H](CO)[C@@H](O)[C@H](O)[C@H]4O)cc(O)c3c(=O)c2O[C@@H]2O[C@@H](C)[C@H](O)[C@@H](O)[C@H]2O)cc1", "note": "[Icariin]", "inhibition of cell viability": "0.041 (inactive)"}, {"smiles": "Cc1cc(O)c2c(c1)C(=O)c1cc(O)cc(O)c1C2=O", "note": "[Emodin]", "inhibition of cell viability": "0.493 (inactive)"}, {"smiles": "COc1cc(/C=C/c2ccc(O)cc2)cc(OC)c1", "note": "[Pterostilbene]", "inhibition of cell viability": "0.252 (inactive)"}, {"smiles": "CC[C@H]1OC(=O)[C@H](C)[C@@H](O[C@H]2C[C@@](C)(OC)[C@@H](O)[C@H](C)O2)[C@H](C)[C@@H](O[C@@H]2O[C@H](C)C[C@H](N(C)C)[C@H]2O)[C@](C)(O)C[C@@H](C)[C@@H]2N[C@@H](COCCOC)O[C@H]([C@H]2C)[C@]1(C)O", "note": "[Dirithromycin]", "inhibition of cell viability": "0.0389 (inactive)"}, {"smiles": "OC1OC[C@@H](O)[C@@H](O)[C@@H]1O", "note": "(stereo partly drawn) [D(-)-Arabinose]", "inhibition of cell viability": "0.0239 (inactive)"}, {"smiles": "COc1ccc2cc1Oc1ccc(cc1)C[C@H]1c3c(cc4c(c3Oc3cc5c(cc3OC)CCN(C)[C@@H]5C2)OCO4)CCN1C", "note": "[Cepharanthine]", "inhibition of cell viability": "1.01 (active)"}, {"smiles": "OC[C@H]1O[C@H](O[C@H]2[C@H](O)[C@@H](O)[C@H](O)O[C@@H]2CO)[C@H](O)[C@@H](O)[C@@H]1O", "note": "[Maltose]", "inhibition of cell viability": "0.0503 (inactive)"}, {"smiles": "Cc1ccc(C(C)C)cc2c(C)ccc1-2", "note": "[Guaiazulene]", "inhibition of cell viability": "0.0813 (inactive)"}, {"smiles": "CCCCCCCCCCCCCCCCCCCCCCCCCCCCCCO", "inhibition of cell viability": "0.22 (inactive)"}, {"smiles": "C[n+]1cccc(C(=O)[O-])c1", "note": "[Trigonelline hydrochloride]", "inhibition of cell viability": "-0.14 (inactive)"}, {"smiles": "COc1ccc2[nH]cc(CCNC(C)=O)c2c1", "note": "[Melatonine]", "inhibition of cell viability": "0.177 (inactive)"}, {"smiles": "CNC[C@H](O)c1ccc(O)c(O)c1", "note": "[Epinephrine bitartrate]", "inhibition of cell viability": "0.0849 (inactive)"}, {"smiles": "CC(C)CCC[C@@H](C)[C@H]1CC[C@H]2[C@@H]3CC=C4C[C@@H](O)CC[C@]4(C)[C@H]3CC[C@]12C", "note": "[Cholesterol]", "inhibition of cell viability": "-0.0392 (inactive)"}, {"smiles": "C[C@@H]1CC[C@]2(C(=O)O[C@@H]3O[C@H](CO)[C@@H](O)[C@H](O)[C@H]3O)CC[C@]3(C)C(=CC[C@@H]4[C@@]5(C)CC[C@H](O)[C@@](C)(CO)[C@@H]5CC[C@]43C)[C@@H]2[C@]1(C)O", "note": "[Pedunculoside]", "inhibition of cell viability": "0.134 (inactive)"}, {"smiles": "C=C(NC(=O)C(=C)NC(=O)c1csc(C2=N[C@@H]3c4csc(n4)[C@H]4NC(=O)c5csc(n5)[C@H]([C@](C)(O)[C@@H](C)O)NC(=O)[C@H]5CSC(=N5)/C(=C/C)NC(=O)[C@H]([C@@H](C)O)NC(=O)c5csc(n5)[C@]3(CC2)NC(=O)[C@H](C)NC(=O)C(=C)NC(=O)[C@H](C)NC(=O)[C@H]([C@@H](C)CC)N[C@@H]2C=Cc3c([C@H](C)O)cc(nc3[C@H]2O)C(=O)O[C@@H]4C)n1)C(N)=O", "note": "[Thiostrepton]", "inhibition of cell viability": "0.943 (active)"}, {"smiles": "O=C1c2c(O)cc(O)cc2O[C@H](c2cc(O)c(O)c(O)c2)[C@H]1O", "note": "[Dihydromyricetin]", "inhibition of cell viability": "0.596 (active)"}, {"smiles": "C[C@H](CCC(=O)NCCS(=O)(=O)O)[C@H]1CC[C@H]2[C@@H]3[C@@H](O)C[C@@H]4C[C@H](O)CC[C@]4(C)[C@H]3CC[C@]12C", "note": "[Tauroursodeoxycholic Acid]", "inhibition of cell viability": "0.00688 (inactive)"}, {"smiles": "O=C(O)c1cc(O)c2c(c1)[C@@H]([C@H]1c3cc(C(=O)O)cc(O)c3C(=O)c3c(O[C@@H]4O[C@H](CO)[C@@H](O)[C@H](O)[C@H]4O)cccc31)c1cccc(O[C@@H]3O[C@H](CO)[C@@H](O)[C@H](O)[C@H]3O)c1C2=O", "note": "[Sennoside B]", "inhibition of cell viability": "-0.103 (inactive)"}, {"smiles": "O=C(O)CCCCCCCC(O)C(O)CCCCCCO", "note": "(centres undefined) [Aleuritic Acid]", "inhibition of cell viability": "-0.54 (inactive)"}, {"smiles": "COc1c(O)cc(O)c2c(=O)cc(-c3ccccc3)oc12", "note": "[Wogonin]", "inhibition of cell viability": "-0.0139 (inactive)"}, {"smiles": "OC[C@@H](O)[C@@H](O[C@H]1O[C@H](CO)[C@@H](O)[C@H](O)[C@H]1O)[C@H](O)[C@@H](O)CO", "note": "[Maltitol]", "inhibition of cell viability": "0.0233 (inactive)"}, {"smiles": "COc1ccc(-c2cc(=O)c3c(OC)c(OC)c(OC)c(OC)c3o2)cc1OC", "note": "[Nobiletin]", "inhibition of cell viability": "0.293 (inactive)"}, {"smiles": "COc1ccc(-c2cc(=O)c3c(O)cc(O[C@@H]4O[C@H](CO[C@@H]5O[C@@H](C)[C@H](O)[C@@H](O)[C@H]5O)[C@@H](O)[C@H](O)[C@H]4O)cc3o2)cc1O", "note": "[Diosmin]", "inhibition of cell viability": "-0.00104 (inactive)"}]}]}
